PubChem BioAssay AID626 (Vanderbilt High Throughput Screening Facility, 2007)
In all, about 64,000 compounds went through this assay and about 1,900 (3%) were called active. For the sample, actives were picked, then their nearest neighbours and some compounds at random. Values without a mark were called inactive.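 Rule for the calls: active = fluorescence rise, raw or as B-score row- and column-corrected plate score, outside the 99.7% band of its plate's samples, either direction; inactive = the rest.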

system: Muscarinic acetylcholine receptor M1; experiment: direct activation of M1 receptor calcium signal – CHO-M1 cells, Fluo-4 calcium, agonist mode, primary screen (AID 626); details: Fluo-4 calcium fluorescence, at 10 µM, active compounds read high

Row | Compound | B-score
1 | O=C1c2ccccc2-c2ncnc3c(N4CCOCC4)cc(N4CCOCC4)c1c23 | 2.4 (active)
2 | CC(C)c1nc2oc3c(N4CCN(C)CC4)ncnc3c2c2c1CCC2 | 0.376
3 | CCOC(=O)C1CCCN(Cc2nc(N)nc(Nc3ccc(C)cc3)n2)C1 (centres undefined) | 35.2 (active)
4 | c1ccc(-c2oc3ncnc(N4CCOCC4)c3c2-c2ccccc2)cc1 | -0.65
5 | Cn1c(C(=O)NCCCN2CCN(c3cccc(Cl)c3)CC2)cc2c(=O)n(C)c3ccccc3c21 | -1.68
6 | Cc1cc(C)nc(SCc2nnc(SCC(=O)Nc3ncc(C)s3)n2Cc2ccco2)n1 | 0.0432
7 | O=C(c1cccc(C(=O)N2CCN(c3ccc(F)cc3)CC2)c1)N1CCN(c2ccc(F)cc2)CC1 | 3.5 (active)
8 | O=C(CC1Nc2ccccc2NC1=O)Nc1ccccc1 (centres undefined) | 3.46 (active)
9 | CC1CCN(Cc2nc3c(c(=O)n(C)c(=O)n3C)n2CCc2ccccc2)CC1 | 0.945
10 | N#CCCN1CCN(S(=O)(=O)c2ccc(S(=O)(=O)N3CCCC3)cc2)CC1 | 0.0676
11 | O=C(CCSc1ccccc1)NCCSc1ccccn1 | -0.157
12 | CC(C)C(NC(=O)OCc1ccccc1)C(=O)OCC(=O)N1C(C)CCCC1C (centres undefined) | -0.582
13 | COc1ccc(S(=O)(=O)N2CCC(C(=O)N3CCc4ccccc4C3)CC2)cc1OC | 0.201
14 | CCn1c(Cc2ccccc2)nnc1SCc1nc2ccccc2c(=O)[nH]1 | 0.17
15 | CCOC(=O)Cn1c(=O)oc2cc(S(=O)(=O)N(C)Cc3ccco3)ccc21 | -0.339
16 | CCSc1ncnc2c(C#N)c3n(c12)CCCCC3 | -0.0416
17 | CCn1c(SCCC(C)C)nnc1-c1c[nH]c2ccccc12 | 0.584
18 | Fc1ccc2[nH]c3c(N4CCSCC4)ncnc3c2c1 | 12.1 (active)
19 | COc1ccccc1N1CCN(C(=O)c2cn(-c3ccccc3)nc2-c2cccnc2)CC1 | 5.33 (active)
20 | Cc1cc(C)c2nc(N3CCCC3)c(C#N)cc2c1 | 0.391
21 | CCOc1cc(C(=S)N2CCOCC2)ccc1O | 0.0946
22 | CCOC(=O)c1ccccc1NC(=O)CC1Nc2ccccc2NC1=O (centres undefined) | 14.3 (active)
23 | CCOP1(=O)C=C(C(C)(C)C)OC1c1ccc(F)cc1 (centres undefined) | -0.203
24 | Cc1ccc(-c2c3c(=O)n(C)c(=O)n(C)c3cn2-c2ccccc2O)cc1 | 0.252
25 | Cc1cc(OCCN2CCCC2)ccc1C(C)C | -1.57

Row | Compound | B-score
26 | COc1ccc(OC)c(S(=O)(=O)N(C)CC(=O)N2CCN(c3ccccc3)CC2)c1 | 0.148
27 | CC(Nc1nc(N2CCCC2)nc2ccccc12)c1ccccc1 (centres undefined) | 0.0749
28 | CC(C)n1c(SCC(=O)Nc2ccccc2N2CCCCC2)nc2c1c(=O)n(C)c(=O)n2C | 0.367
29 | COc1ccc(OC)c(S(=O)(=O)Nc2ccccc2F)c1 | -0.55
30 | O=C(CSc1nc2ccccc2o1)N1CCN(c2ccccc2)CC1 | -0.706
31 | CCOc1ccc2cc(C#N)c(SCC(=O)OC)nc2c1 | -0.798
32 | Cc1ccc2oc(=O)c3cnn(CC(=O)N4CCN(c5ccccn5)CC4)c3c2c1 | 7.39 (active)
33 | O=C(C1CCC1)N1CCc2cc(S(=O)(=O)NCc3cccnc3)ccc21 | -2.04
34 | O=C(Nc1ccccc1-c1nnn(CC(=O)N2CCN(c3ccccc3)CC2)n1)c1cccs1 | -0.15
35 | O=C(Nc1nnc(CCc2ccccc2)s1)C1CCCO1 (centres undefined) | -0.799
36 | COc1ccc(N(C(=O)c2cccnc2)S(=O)(=O)c2ccc3c(c2)n(C)c(=O)n3C)cc1 | 3.89 (active)
37 | Cc1cccc(C)c1NC(=O)N1CC=C(n2c(=O)[nH]c3ccccc32)CC1 | 1.14
38 | O=C(CNS(=O)(=O)c1ccc(Br)s1)NCc1ccc2c(c1)OCO2 | -0.057
39 | CSCCC(NC(=O)C1CCC(C)CC1)C(=O)NCc1ccco1 (centres undefined) | -0.577
40 | CNC(=O)c1c(NC(=O)c2ccc(S(=O)(=O)N3CCOCC3)cc2)sc2c1CCC2 | -0.0829
41 | CC(C)(C)c1ccc(NC(=O)NCc2ccco2)cc1 | 0.39
42 | COc1ccc(CC(=O)Nc2nc3n(n2)C(c2ccccc2)CC(=O)N3)cc1OC (centres undefined) | 1.86
43 | CC(C)(C)NC(=O)c1cc(NC(=O)c2ccco2)cc(NC(=O)c2ccco2)c1 | 4.57
44 | COc1ccc(CN(C(=O)c2cccs2)c2nccs2)cc1OC | -0.233
45 | O=C(Nc1nn(Cc2ccccc2F)cc1Br)c1cccs1 | -0.416
46 | COc1ccc(C(c2nnnn2C2CCCCC2)N2CCN(c3ccccc3F)CC2)cc1 (centres undefined) | -0.721
47 | COc1ccc(-c2c3c(=O)n(C)c(=O)n(C)c3cn2-c2cccc(OC)c2)cc1 | 0.091
48 | CCCc1cc(=O)oc2c(C)c(O)c(CN3CCCCC3)cc12 | 0.177
49 | CCOC(=O)C1=C(C)NC(=O)N(C(C)=O)C1c1ccc(Cl)cc1 (centres undefined) | -0.0464
50 | Cc1nnc(SCC(=O)NCc2cccs2)[nH]c1=O | 0.134

Row | Compound | B-score
51 | CCOc1cccc(=O)c2c(C)n(CC3CCCO3)c(C)c12 (centres undefined) | -0.504
52 | CCOC(=O)c1c(N)c(C#N)nn1-c1ccccc1C(=O)OC | -0.00838
53 | CC1=NC2(CCCc3c2no[n+]3[O-])N(O)C1(C)C (centres undefined) | -0.303
54 | CN(C)CCCNc1c2c(c(C#N)c3nc4ccccc4n13)CCC2 | 0.715
55 | COc1ccccc1N1CCN(C(=O)c2cc(-c3ccc(Br)cc3)on2)CC1 | -0.734
56 | CC(=O)N1CCN(C(=O)Nc2cccc(C(F)(F)F)c2)CC1 | 1.54
57 | CCc1nc(Nc2ccc3nccnc3c2)c2oc3ccccc3c2n1 | 3.77 (active)
58 | COc1ccc(-c2nnco2)cc1OC | 0.77
59 | CCC(C)(C)NC(=O)C(c1cccn1C)N(Cc1ccc(C)cc1)C(=O)Cn1nnc2ccccc21 (centres undefined) | -0.864
60 | COCCNC(=O)C(c1ccc(C)o1)N(Cc1cccs1)C(=O)c1snc(C(N)=O)c1N (centres undefined) | 2.74 (active)
61 | O=C(Nc1ccccc1)c1cccnc1Nc1ccccc1 | 1.29
62 | CCOc1ccc(N2C(=O)CC(N(O)c3ccccc3)C2=O)cc1 (centres undefined) | 0.335
63 | CCCOC(=O)c1cc2ccccc2oc1=O | -0.13
64 | N#Cc1nc(-c2ccc(OCc3ccccc3)cc2)oc1NCCCN1CCOCC1 | 1.06
65 | CC(=O)c1ccc(N2C(=NC(=O)C(C)C)SC3CS(=O)(=O)CC32)cc1 (centres undefined) | -0.587
66 | Cn1c(=O)[nH]c(=O)c2c1nc(NCCCn1ccnc1)n2Cc1cccc(Br)c1 | 0.757
67 | COC(=O)c1ccc(CSc2ccccc2C)o1 | -0.274
68 | O=C(NC1CC2CCCC(C1)N2C(=O)N1CCCCC1)C1CCCCC1 (centres undefined) | 0.398
69 | COc1ccccc1NC(=O)CSc1nnc(Cn2nnc(-c3ccccc3)n2)n1-c1ccccc1 | 2.12 (active)
70 | COc1ccccc1Oc1ccc(S(=O)(=O)Nc2cccnc2)cc1 | 14.6 (active)
71 | COC(=O)c1cn(C)c2ccc(S(=O)(=O)N3CC(C)CC(C)C3)cc2c1=O (centres undefined) | -0.784
72 | C(=N\n1cnnc1)/c1cccnc1 | 7.81 (active)
73 | COCCN1C(=O)c2oc3c(C)cc(C)cc3c(=O)c2C1c1cccc(O)c1 (centres undefined) | 0.00288
74 | COc1cccc(-n2cc3c(c2-c2ccccc2)c(=O)n(C)c(=O)n3C)c1 | 7.45 (active)
75 | COCCCNC(=O)c1c(F)c(F)c(F)c(F)c1F | 0.0183

Row | Compound | B-score
76 | Cc1ccc(-c2noc(CN3CCN(Cc4ccccc4)CC3)n2)cc1 | -0.531
77 | O=C(CC1Oc2ccccc2NC1=O)NCCCN1CCN(Cc2ccccc2)CC1 (centres undefined) | -0.153
78 | O=C(O)c1ccc(COCC(F)(F)F)cc1 | 3 (active)
79 | CCOC(=O)C1CCN(C(=O)c2oc3ccc(S(=O)(=O)N4CCCCCC4)cc3c2C)CC1 | 1.57
80 | CCOc1ccc2nc(NCCNS(=O)(=O)c3ccccc3)c(C#N)cc2c1 | -0.354
81 | Cn1c(=O)c(=O)n(C)c2cc(S(=O)(=O)NCCc3ccccc3)ccc21 | 0.704
82 | COc1cccc(N2C(=O)C3CCCN3C2c2ccc(F)cc2)c1 (centres undefined) | -0.0377
83 | O=C(CN(Cc1ccccc1)C(=O)c1ccc2c(c1)OCCO2)NCc1ccc2c(c1)OCO2 | 0.89
84 | O/N=C1\CC2(Cc3nonc31)OCCO2 | -0.542
85 | COc1cccc2c(C)c(C(=O)O)[nH]c12 | -2.07 (active)
86 | Cc1ccc(NC(=O)CCN2CCc3ccccc3C2)cc1 | -0.165
87 | CC1CCCCN1CC(=O)NCc1ccc2c(c1)OCO2 (centres undefined) | -0.147
88 | Cc1cc2cc(CN(Cc3cccs3)Cc3nnnn3CC3CCCO3)c(=O)[nH]c2cc1C (centres undefined) | 6.85 (active)
89 | COc1ccc(Cn2nnc3c(=O)[nH]c(C4CCN(C(=O)c5ccccc5Cl)CC4)nc32)cc1 | -0.0421
90 | Cc1cccc2cc(CN(Cc3cccs3)C(c3nnnn3C3CCCC3)C(C)C)c(=O)[nH]c12 (centres undefined) | -0.692
91 | O=C1CCCN1CCCNc1ncnc2c1[nH]c1ccccc12 | -0.55
92 | Cc1nn2c(c1-c1ccccc1)N=C(c1ccco1)CC2c1ccccc1 (centres undefined) | 5.88 (active)
93 | COc1ccc2oc(=O)c(C(=O)O)cc2c1 | -0.167
94 | O=S(=O)(N1CCOCC1)N1CCN(c2ccccc2F)CC1 | 0.0546
95 | O=C(Oc1ccc2c(c1)CCC2)N1CCOCC1 | -0.594
96 | COc1cc(NS(=O)(=O)c2ccccc2)ccc1-n1nc(C)cc1C | -0.04
97 | CC(C)C1Cc2c(sc3c2c(=O)n(-c2ccccc2)c2nncn32)CO1 (centres undefined) | -0.132
98 | COC(=O)c1cc(C(=O)CSc2nc(C)cc(C)n2)ccc1O | -0.00415
99 | CCOc1cc(C2C(C(=O)OC)=CN(C3CCCC3)C=C2C(=O)OC)cc(Br)c1O | -0.323
